Assay [1] concerns Zika virus NS2B-NS3 protease. As to the kind of experiment: Primary screen GU AMC qHTS for Zika virus inhibitors (AID 1347154). Note: nearly all actives have a fitted effect of over 70% in size. Note: potency is the fitted concentration of half-maximal effect. Particulars: Zika NS2B-NS3 unlinked protease, AMC fluorogenic substrate; series mostly up to 54.1 µM. Summed up: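 Unlinked Zika NS2B hydrophilic domain/NS3 protease domain noncovalent complex (25 nM final) in 10 mM Tris-HCl pH 8.0, 0.01% Tween 20, with AMC peptide substrate. Fluorescence (ex 340, em 450 nm) change over 15 min, room temperature; percent inhibition fitted to 4-parameter Hill equation.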

Assay [2] is described as follows: qHTS to identify inhibitors of the type 1 interferon - major histocompatibility complex class I in skeletal muscle: primary screen against the NCATS Pharmaceutical Collection (AID 1347407).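 Note: luminescence of HiBiT knocked into endogenous HLA-B as interferon-induced MHC class I level.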 Note: potency is the fitted concentration of half-maximal effect. Particulars: human skeletal muscle cells, IFN-b-induced MHC-I HiBiT luminescence, 24 h; series mostly up to 45.9 µM. Put shortly:
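A qHTS format is used: 8-point, 1:5 compound series with 46 uM top final concentration, applied alongside 4 ng/ml IFN-beta to HLA-B*08:01-HiBiT knock-in myoblasts. Luminescence is measured after 24 h treatment.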
(qHTS replaces the single test concentration by a dilution series.)

The subject of assay [3] is Zika virus NS2B-NS3 protease (unlinked complex). As to the kind of experiment: Primary screen GU Rhodamine qHTS for Zika virus inhibitors: Unlinked NS2B-NS3 protease assay (AID 1347159). Note: nearly all actives have a fitted effect of over 60% in size. Particulars: Recombinant ZIKV NS2B-NS3 protease, Rhodamine110 substrate fluorescence; series mostly up to 107 µM. Put shortly: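 Unlinked NS2B/NS3, 25 nM; Rhod110 peptide, 1.5 microM; compounds, up to 114 microM. Reaction run 15 min at RT in 10 mM Tris-HCl pH 8.0, 0.01% Tween 20; kinetic fluorescence change fitted with a 4-parameter Hill model.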

Assay [4] has as its system Zika virus NS2B-NS3 protease (linked construct). As to the kind of experiment: Primary screen NINDS Rhodamine qHTS for Zika virus inhibitors (AID 1347160). Note: nearly all actives have a fitted effect of over 55% in size. Particulars: purified NS2B-NS3 protease, Rhodamine110 substrate fluorescence; series mostly up to 57.1 µM. Summed up: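 Single-chain NS2B-NS3 protease, 25 nM, pH 8.0; compounds preincubated 15 min. Activity: Rhodamine110 release from 1.5 microM substrate over 15 min, room temperature, data fitted to 4-parameter Hill.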

Assay [5] concerns the target Lysine-specific demethylase 5B (Homo sapiens) (UniProt Q9UGL1). As to the kind of experiment: Optimization screen for KDM5B Histone Demethylases FDH coupled qHTS against the LOPAC library (AID 1347166). The note with it: KDM5B demethylation, FDH-coupled NADH fluorescence (FDH is formaldehyde dehydrogenase); series mostly up to 57.5 µM. Put shortly:
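KDM5BDeltaAP (200nM final) in 50mM HEPES pH 7.5, 0.01% Tween-20 was preincubated with compound for 10 min at room temperature. A substrate mix of 12.5uM H3K4Me3, 25uM a-ketoglutarate, ascorbate, Fe2+, NAD+ and formaldehyde dehydrogenase was then added. NADH fluorescence (340/450 nm) was read initially and after 30 min.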

A short description of assay [6]: qHTS to identify inhibitors of the type 1 interferon - major histocompatibility complex class I in skeletal muscle: primary screen against the NCATS LOPAC collection (AID 1347405).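 Note: human myoblasts with HiBiT tag on endogenous HLA-B stimulated by IFN-beta; lytic HiBiT luminescence reporting HLA-B protein level.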 The note with it: iHSKM muscle cells, IFN-b-induced MHC-I HiBiT luminescence, 24 h; series mostly up to 45.9 µM. Summed up: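 IFN-beta-stimulated (4 ng/ml) HLA-B HiBiT knock-in myoblasts, compound-treated 24 hrs up to 46 uM final; signal via LgBiT complementation and furimazine luminescence.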

Records with an inconclusive call do not appear. A call without a number means that no potency is given here. The source made the active and inactive calls. Calls come from the whole dose curve; as a rule, active = well fitted curve in the direction sought with a large enough effect; inconclusive = small, poorly fitted or top-dose-only effect, or another doubt; inactive = no such curve, though single readings can be large; an effect the other way counts as inactive or inconclusive.

Lysine-specific demethylase 5B (Homo sapiens), sequence (Q9UGL1 whole entry, looked up): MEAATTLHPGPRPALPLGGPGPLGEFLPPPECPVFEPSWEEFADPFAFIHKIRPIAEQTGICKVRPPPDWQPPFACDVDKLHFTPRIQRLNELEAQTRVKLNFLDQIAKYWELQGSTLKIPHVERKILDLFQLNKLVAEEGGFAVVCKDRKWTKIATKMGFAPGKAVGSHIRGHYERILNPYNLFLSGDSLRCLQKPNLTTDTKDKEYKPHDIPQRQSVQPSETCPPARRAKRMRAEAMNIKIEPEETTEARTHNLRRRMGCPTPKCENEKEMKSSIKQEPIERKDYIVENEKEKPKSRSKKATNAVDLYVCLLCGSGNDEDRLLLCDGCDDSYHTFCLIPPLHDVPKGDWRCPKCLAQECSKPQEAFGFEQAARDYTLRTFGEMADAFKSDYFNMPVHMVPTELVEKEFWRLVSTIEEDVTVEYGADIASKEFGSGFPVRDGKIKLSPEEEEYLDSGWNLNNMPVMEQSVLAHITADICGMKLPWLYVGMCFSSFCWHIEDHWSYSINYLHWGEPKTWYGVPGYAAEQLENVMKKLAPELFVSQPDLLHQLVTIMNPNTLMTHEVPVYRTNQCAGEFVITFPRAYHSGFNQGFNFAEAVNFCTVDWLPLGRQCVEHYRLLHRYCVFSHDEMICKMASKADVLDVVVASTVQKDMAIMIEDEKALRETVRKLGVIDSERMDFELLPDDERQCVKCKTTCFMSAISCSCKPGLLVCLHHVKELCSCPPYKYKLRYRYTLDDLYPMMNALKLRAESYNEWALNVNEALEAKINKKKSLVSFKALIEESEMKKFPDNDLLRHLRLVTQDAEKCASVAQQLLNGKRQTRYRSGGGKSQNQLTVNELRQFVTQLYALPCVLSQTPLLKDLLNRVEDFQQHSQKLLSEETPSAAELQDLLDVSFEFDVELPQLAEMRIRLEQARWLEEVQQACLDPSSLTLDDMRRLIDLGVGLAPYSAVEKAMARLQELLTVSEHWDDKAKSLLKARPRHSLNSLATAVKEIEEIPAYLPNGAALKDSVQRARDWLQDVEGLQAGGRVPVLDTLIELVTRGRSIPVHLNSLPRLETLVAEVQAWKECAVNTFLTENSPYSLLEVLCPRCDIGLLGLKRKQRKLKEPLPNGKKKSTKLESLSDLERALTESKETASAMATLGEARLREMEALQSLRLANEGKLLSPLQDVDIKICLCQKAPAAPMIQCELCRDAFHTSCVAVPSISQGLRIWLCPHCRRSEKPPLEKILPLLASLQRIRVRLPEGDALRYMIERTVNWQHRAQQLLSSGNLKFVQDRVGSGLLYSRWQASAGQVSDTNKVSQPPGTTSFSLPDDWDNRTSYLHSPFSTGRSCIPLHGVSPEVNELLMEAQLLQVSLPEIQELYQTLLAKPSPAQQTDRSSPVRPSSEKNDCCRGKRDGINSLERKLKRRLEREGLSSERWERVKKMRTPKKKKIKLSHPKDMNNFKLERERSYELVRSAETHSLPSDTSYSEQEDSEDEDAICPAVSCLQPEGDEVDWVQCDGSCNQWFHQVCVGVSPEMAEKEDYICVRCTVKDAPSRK

For the compound `CCC(CN)=C(c1ccccc1)c1ccccc1`, the Potency entry in assay [1] and in assay [2] was “inactive” each time.

With `COC(=O)/C=C(/C)N`, the Potency entry in assay [1] and in assay [2] was “inactive” each time.

For the compound `O=C(C1CCCCC1)N1CC(=O)N2CCCc3ccccc3C2C1` (stereo unspecified), the Potency result in assay [1] and in assay [2] was “inactive” in each case.

`COc1cc(C=O)ccc1O`: the Potency entry in assay [1] and in assay [2] was “inactive” in each case.

Regarding `Cc1c(F)cc2c(=O)c(C(=O)O)cn3c2c1CCC3C` (stereo unspecified), the Potency entry in assay [1] and in assay [2] was “inactive” throughout.

Regarding `N#Cc1cc(NC(=O)C(=O)O)c(Cl)c(NC(=O)C(=O)O)c1`, the Potency entry in assay [1] and in assay [2] was “inactive” in each case.

Regarding `CCOc1ccc(NS(=O)(=O)c2ccc(N)cc2)nn1`, the Potency entry in assay [1] and in assay [2] was “inactive” each time.

In the case of `CCCc1c2oc(C(=O)O)cc(=O)c2cc2c(=O)cc(C(=O)O)n(CC)c12`, the Potency result in assay [1] and in assay [2] was “inactive” each time.

As to `C=C(C)C(=O)OCC(O)CO` (stereo unspecified), the Potency result in assay [1] and in assay [2] was “inactive” each time.

For `C1=CC2C3C=CC(C3)C2C1` (stereo unspecified), the Potency entry in assay [1] and in assay [2] was “inactive” throughout.

Turning to `Cc1ccc(Cl)c(OCC(O)CNC(C)(C)C)c1` (stereo unspecified), the Potency result in assay [1] and in assay [2] was “inactive” each time.

For the compound `COc1ccc2c(c1)c(CC(=O)OC/C=C(\C)CC/C=C(\C)CCC=C(C)C)c(C)n2C(=O)c1ccc(Cl)cc1`, the Potency entry in assay [1] and in assay [2] was “inactive” in each case.

`O=C(O)[C@H](O)[C@@H](O)[C@H](O[C@@H]1O[C@H](CO)[C@H](O)[C@H](O)[C@H]1O)[C@H](O)CO`: the Potency entry in assay [1] and in assay [2] was “inactive” in each case.

As for `NCC[C@H](O)C(=O)N[C@@H]1C[C@H](N)[C@@H](O[C@H]2O[C@H](CN)[C@@H](O)[C@H](O)[C@@H]2O)[C@H](O)[C@@H]1O[C@H]1O[C@H](CO)[C@@H](O)[C@H](N)[C@@H]1O`, the activity change, negative = inhibition was -0.909% [at 0.59 µM] (inactive) in assay [1] and -1.93% [at 0.727 µM] (inactive) in assay [2].

For the compound `CN1CCC(=C2c3ccccc3CCc3cccnc32)CC1`, the Potency entry in assay [1] and in assay [2] was “inactive” each time.

For the compound `O=C(CCCl)NCc1ccccc1`, the Potency entry in assay [1] and in assay [2] was “inactive” in each case.

Take `COc1ccccc1N1CCN(CC(O)COc2cc(OC)c(OC)c(OC)c2)CC1` (stereo unspecified): the Potency entry in assay [1] and in assay [2] was “inactive” in each case.

Take `CNC(=O)c1cnn(-c2nc(N)c3ncn([C@@H]4O[C@H](CO)[C@@H](O)[C@H]4O)c3n2)c1`: the Potency entry in assay [1] and in assay [2] was “inactive” in each case.

For `CC(=O)CC/C=C(\C)CC/C=C(\C)CC/C=C(\C)CCC=C(C)C`, the Potency result in assay [1] and in assay [2] was “inactive” in each case.

In the case of `CCCC(=O)c1cc(O)c(O)cc1O`, the Potency in assay [1] was 5.62 µM (active). Moreover, the Potency entry in assay [2] is “inactive”.

On to `Cc1ccc(O)cc1`, for which the Potency entry in assay [1] and in assay [2] was “inactive” in each case.

As for `CCCCOC(=O)CCCCCCCCC(=O)OCCCC`, the Potency entry in assay [1] and in assay [2] was “inactive” each time.

`CCOc1ncc(F)c(=O)[nH]1`: the Potency result in assay [1] and in assay [2] was “inactive” throughout.

For `CC1(C)S[C@@H]2[C@H](NC(=O)C(c3ccccc3)S(=O)(=O)O)C(=O)N2[C@H]1C(=O)O` (stereo partly specified), the Potency result in assay [1] and in assay [2] was “inactive” each time.

With `CCOC(=O)c1ccc(OCCN2C[C@H](O)[C@@H](O)[C@H](O)[C@H]2CO)cc1`, the Potency result in assay [3] and in assay [2] was “inactive” in each case. Further, the compound was classed as inactive in assay [4].

With `CCCCCOc1ccccc1/C(=C\SC)n1ccnc1`, the Potency result in assay [1] and in assay [2] was “inactive” throughout.

As to `CN(C)c1cc2c(Nc3ccc4c(cnn4Cc4ccccc4)c3)ncnc2cn1`, the compound was called inactive in assay [4] and in assay [5]. For the same compound, the Potency result in assay [6] was “inactive”.

In the case of `NS(=O)(=O)c1cc2c(cc1Cl)CN(C1CCCCC1)C2=O`, the Potency entry in assay [1] and in assay [2] was “inactive” throughout.

For `Fc1ccc(C(c2ccc(F)cc2)N2CCNCC2)cc1`, the Potency result in assay [1] and in assay [2] was “inactive” each time.

In the case of `CCCOc1ccc2c(c1)CC[C@@H]1[C@@H]2CC[C@]2(C)C(OC)CC[C@@H]12` (stereo partly specified), the Potency entry in assay [1] and in assay [2] was “inactive” each time.

In the case of `CCOC(=O)N1CCC(n2c(=O)[nH]c3cc(Cl)ccc32)CC1`, the Potency result in assay [1] and in assay [2] was “inactive” in each case.

For `CC(C)OC(=O)c1cc2c(OCC(O)CNC(C)(C)C)cccc2[nH]1` (stereo unspecified), the Potency entry in assay [2] is “inactive”.

Regarding `CCCCCCCCCCCCCCCC[N+](C)(C)Cc1ccccc1`, the Potency in assay [2] was 23.6 µM (active).

(Values after PubChem BioAssay (NCATS).)
